HCMV inh: blocks human cytomegalovirus replication; actives 4.5% (n = 410,000); activity change, negative = inhibition, % at 57.5 µM; HFF cells, HCMV-luciferase reporter, 72 h; hits give low values; in the data active = activity change below about -60%; inconclusive = no clear call, values can overlap the other calls; inactive = above about -39%; note: % is set by controls: 0 for no effect and ±100 for the full control effect
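Compounds were evaluated in HFFs infected with an HCMV luciferase reporter virus (MOI 1 PFU/cell). Luciferase in lysates collected 72 h post infection served as the replication measure.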
HCV inhibitor: HCV inhibition; Huh7.5.1 HCVcc-Cre infection, luciferase reporter, 44 h; Potency, µM (series often up to 41.8 µM), for inactives: at the highest dose activity change, negative = inhibition, usual class: inhibitors; actives 3.4% (n = 340,000); AID 651820; note: potency is the fitted concentration of half-maximal effect; % is set by controls: 0 for no effect and ±100 for the full control effect
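Reporter virus HCVcc-Cre (~0.5 moi) infects cells exposed to compound; seeding density 1,000 cells/well with 4 h settling beforehand. Luminescence, 15 sec read, taken 44 h post-infection following a 15 min RT substrate incubation.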
Pf growth 48h: inhibits P. falciparum growth in the first generation, 48 h. P. falciparum luciferase growth in erythrocytes, 48 h. Potency, µM (series often up to 28.7 µM), for inactives: at the top dose activity change, negative = inhibition, usual class: inhibitors. actives 5.9% (n = 310,000). AID 504832; note: potency is the fitted concentration of half-maximal effect; % is set by controls: 0 for no effect and ±100 for the full control effect
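Erythrocytes infected with P. falciparum carrying an integrated firefly luciferase reporter (2% hematocrit, 0.1% parasitemia final) were exposed to compounds in RPMI 1640 with 0.5% Albumax at 37 C, 5% CO2. Growth inhibition was scored as reduced luminescence.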
Pf growth 96h: P. falciparum growth inhibition at 96 hours | P. falciparum luciferase reporter growth, 96 h | Potency, µM (highest dose often 28.7 µM), without a hit: top-dose activity change, negative = inhibition, usual class: inhibitors | actives 6.9% (n = 320,000); note: potency is the fitted concentration of half-maximal effect; % is set by controls: 0 for no effect and ±100 for the full control effect
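96 h incubation, 37 C, 5% CO2, of luciferase-reporter P. falciparum-infected RBCs (2% hematocrit, 0.05% parasitemia final) with test compounds; endpoint luminescence.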
Sm TGR block: S. mansoni TGR enzyme inhibition; Q962Y6; purified TGR, DTNB reduction, TNB absorbance 405 nm; Potency, µM (top dose mostly 114 µM), without a hit: at the top dose activity change, negative = inhibition, usual class: inhibitors; actives 3% (n = 360,000); AID 485364; note: potency is the fitted concentration of half-maximal effect; % is set by controls: 0 for no effect and ±100 for the full control effect; nearly all actives have a fitted effect of over 60% in size
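First, TGR (20 nM dispensed) and NADPH were mixed with compound. Second, a 15 min room-temperature incubation followed. Third, further NADPH and then DTNB were added to start the reaction. Finally, TNB absorbance was monitored kinetically.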
SARS PLP yeast: inhibitors of SARS-CoV papain-like protease in yeast; Potency, µM (highest dose often 32.9 µM), for the others: top-dose activity, positive = growth rescue, hits mostly activators; actives 0.19% (n = 330,000); S. cerevisiae expressing SARS-CoV PLpro, growth rescue; calls by dose curve; note: potency is the fitted concentration of half-maximal effect; 0% is about no effect; nearly all actives have a fitted effect of over 55% in size
Numbers without * were called inactive; ? = inconclusive; . = not tested or not shown; [ ] = another dose, or the depositor's remark. Most compounds without a hit are left out; they make up all but 15% or so of the library. Unless noted, calls come from the whole dose curve; as a rule, active = well fitted curve in the direction sought with a large enough effect; inconclusive = small, poorly fitted or top-dose-only effect, or another doubt; inactive = no such curve, though single readings can be large; an effect the other way counts as inactive or inconclusive.

SMILES	HCMV inh	HCV inhibitor	Pf growth 48h	Pf growth 96h	Sm TGR block	SARS PLP yeast
Cc1cc(C)c2c(c1)/C(=c1/sc3n(c1=O)CN(c1ccccc1)CN=3)C(=O)N2	0	-10%	6%	-4%	2%	-2%
CCCn1c2c(c(=N)c3c1CCC3)CCCC2	-97*	12%	0.37µM*	0.12µM*	9%	-16%
Cc1cc(C)nc(CCNC(=O)C2CCC(=O)N(Cc3ccccc3F)C2)n1 (configuration not stated)	43	29%	23%	62%	0%	-3%
O=C(C1CC1)N1N=C(c2ccc(F)cc2)CC1(O)C(F)(F)F (configuration not stated)	-3	-14%	13%	12µM*	4%	-1%
Cc1c(OCC(=O)NC2CC(C)(C)NC(C)(C)C2)ccc2c1oc(=O)c1ccccc12	-15	2µM*	3.7µM*	3.3µM*	-6%	3%
Cc1cc(C)c(S(=O)(=O)N(CC(=O)O)CC(=O)O)c(C)c1	-25	4%	18%	.	7%	1%
CCc1noc(C)c1C(=O)N1CCCSC1=Nc1ccccc1	-22	13%	?	37%	1%	.
COC(=O)c1ccc(NC(=O)c2ccc(NS(=O)(=O)c3cccc4cccnc34)cc2)cc1	.	-23%	3%	23%	6%	-3%
COc1ccc(-c2csc3ncnc(N4CCN(c5cccc(Cl)c5)CC4)c23)cc1	.	?	?	7.4µM*	1%	-8%
COc1ccccc1/C=C1\SC(=S)N(CCC(=O)Nc2nnc(C)s2)C1=O	-16	16%	45%	?	-9%	4%
CC1CN(CC(O)COc2ccc(C#N)cc2)CCN1CC(O)COc1ccc(C#N)cc1 (configuration not stated)	-4	?	-7%	-6%	-9%	-2%
O=C1CC(c2ccc(Cl)cc2)N=C(NC(=O)c2ccccc2)N1 (configuration not stated)	-4	.	.	.	3%	.
COCCCn1c(=O)c2ccccc2n(CC(=O)NC2CCCCC2)c1=O	11	11%	?	12%	-4%	1%
Cn1ncc2c(Nc3cccc(Cl)c3)nc(Nc3cccc(Cl)c3)nc21	-66*	?	1.7µM*	2.9µM*	0%	2%
COc1cc(NC(=O)c2ccc(C(C)(C)C)cc2)c(OC)cc1NC(=O)CN1CCCCC1	?	-9%	6.6µM*	-3%	0%	1%
Cc1cccc(NC(=S)N=Nc2c(O)[nH]c3ccccc23)c1	-25	?	?	2.9µM*	-1%	-5%
CN(C)c1nc(NCc2ccccc2)nc(N/N=C/c2ccc(Cl)cc2Cl)n1	-3	24%	?	9.3µM*	-16%	4%
Cc1cc(C)c(S(=O)(=O)N(C2=NCCS2)S(=O)(=O)c2c(C)cc(C)cc2C)c(C)c1	-8	4%	15µM*	?	0%	17%
O=C(C1CCN(C2CCN(Cc3ccc4c(c3)CCO4)CC2)CC1)N1CCOCC1	-18	?	14%	12µM*	-18%	1%
COc1ccc(Nc2nc(Nc3ccc(OC)cc3OC)nc(N3CCN(C)CC3)n2)c(OC)c1	14	1µM*	?	0%	5%	-8%
CCN(CC)CCCn1c2c(c(SCC(=O)Nc3ccc(OC(F)(F)F)cc3)nc1=O)CCC2	-10	10µM*	?	?	-2%	-6%
CCOC(=O)c1nnn(-c2nc(OC)nc(N3CCCCC3)n2)c1-c1ccccc1	.	.	?	?	-9%	-2%
CCc1cccc(CC)c1NC(=O)C(NS(=O)(=O)c1cccs1)c1ccccc1 (configuration not stated)	-24	-2%	?	16%	-3%	-10%
CCOc1ccc(S(=O)(=O)NCCSCc2ccco2)cc1	-37	-16%	16%	.	?	-4%
CS(=O)(=O)Nc1ccc(C(=O)NCCSc2ccc(Cl)cc2)cc1	-31	-11%	7%	-12%	1%	5%
SMILES	HCMV inh	HCV inhibitor	Pf growth 48h	Pf growth 96h	Sm TGR block	SARS PLP yeast
COc1cc(C(=O)N2CCCC(c3cc(C(=O)NCc4ccc(F)cc4)no3)C2)cc(OC)c1C (configuration not stated)	-19	.	.	.	.	.
CCS(=O)(=O)N1CCN(C(C)CCc2ccccc2)CC1 (configuration not stated)	39	-1%	-6%	3.3µM*	1%	-4%
CCCSc1cc(NCCOC(C)=O)c([N+](=O)[O-])c2nonc12	-28	5%	1%	?	-3%	1%
COc1ccc(NC(=O)CN(C)C(=O)CNC(=O)Cc2cccc3ccccc23)cc1	0	0%	0%	-1%	-18%	?
COc1ccccc1NC(=S)N1CCC(C(=O)c2ccc(F)cc2)CC1	1	-14%	-19%	?	2%	2%
O=C(Nc1ccccc1N1CCN(C(=O)c2ccccc2)CC1)c1ccc([N+](=O)[O-])o1	?	?	?	9%	-29%	4%
C=CCn1cc(/C=N\NC(=O)c2cc3c(ccc4ccccc43)o2)c2ccccc21	-23	10µM*	?	-7%	0%	-4%
CC(C)N1C(=O)CC2(CC[N+](C)(CCOC(=O)C(O)(c3ccccc3)c3ccccc3)CC2)C1=O (configuration not stated)	-15	22%	14%	12%[5.75 µM]	-3%	0%
Cc1cc(N/N=C/c2ccccc2)nc(NCc2ccccc2)n1	-8	6.3µM*	2.3µM*	1.5µM*	-5%	-21%
CC(C)CCC(=O)OC1CCC2C3CCC4=CC(=O)CC[C@]4(C)C3CC[C@]12C (some centres not stated)	.	.	13µM*	12µM*	.	.
Cc1cc(C)n(CCNC(=O)CC2C(=O)NCCN2Cc2ccccc2C(F)(F)F)n1 (configuration not stated)	-2	8%	-5%	-2%	35µM*	2%
C/C(=N\NC(=O)c1cc2c(s1)CCC(C)C2)c1ccncc1 (configuration not stated)	?	25µM*	-24%	9.3µM*	-3%	-28%
CC12CCC(C/C1=N\N=C1\NC(=O)/C(=C\c3cccc(Br)c3)S1)C2(C)C (configuration not stated)	-30	-28%	?	13µM*	0%	-17%
CCOC(=O)N1CCN(C(=O)c2cn(C)c3ccc(S(=O)(=O)N(C)C4CCCCC4)cc3c2=O)CC1	0	-2%	0%	?	2%	-1%
CN1CCN(c2ccc(NC(=O)c3ccc(-c4ccc(Br)cc4)o3)cc2)CC1	-33	10µM*	10µM*	8%	-7%	-1%
CC(=O)Oc1ccc(C(=O)Nc2cc(NC(=O)c3ccc(OC(C)=O)cc3)cc(C(=O)NC(C)(C)C)c2)cc1	57	6%	?	2.6µM*	0%	1%
Cc1ccc(S(=O)(=O)N2CCCCC2)cc1NC(=O)Cn1ncc(Cl)c(Cl)c1=O	-97*	0.71µM*	.	.	.	5%
CCOC(=O)c1c(NC(=S)Nc2ccccc2)sc2c1CCCCC2	.	?	4%	72%	0%	12%
CCOC(=O)CSc1ncnc2c1cnn2-c1ccc(C)cc1	-3	9%	28%	13µM*	-1%	-1%
CCc1ccccc1NC(=O)C1CCCN(S(=O)(=O)c2ccc3[nH]c(=O)ccc3c2)C1 (configuration not stated)	-14	.	.	.	0%	.

Assay outcomes as filed in PubChem.
